Reference: PubChem BioAssay (Tox21)
Unmarked numbers belong to inactive results. Inconclusive results are not listed. A call without a number means that no potency is given here. Active and inactive are the calls of the source. Unless noted, calls follow the shape of the full dose curve.

Assays:
[1] = Nuclear factor erythroid 2-related factor 2/antioxidant responsive element (Nrf2/ARE) small molecule agonists: qHTS cell viability counter screen in human keratinocytes (AID 1919968; active = well fitted curve in the direction sought with a large enough effect in the repeat runs; an effect the other way counts as inactive or inconclusive; also: nearly all actives have a fitted effect of over 55% in size)
Outline: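 KeratinoSens cells (HaCaT keratinocytes stably carrying an ARE-luciferase reporter) were seeded at 1,500 cells/well and rested 5 h at 37 C/5% CO2. They were then exposed to compounds in DMSO for 23 h. Viability was read by CellTiter-Fluor fluorescence after 1 h.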

[2] = biological target: Gonadotropin-releasing hormone receptor (Homo sapiens) (UniProt P30968); experiment: Human gonadotropin-releasing hormone receptor (GnRHR) small molecule agonists, calcium flux assay in GnRHR-HEK293 cells (AID 1920063); also: nearly all actives have a fitted effect of over 35% in size
Sequence of Gonadotropin-releasing hormone receptor (Homo sapiens) (P30968 whole entry, looked up): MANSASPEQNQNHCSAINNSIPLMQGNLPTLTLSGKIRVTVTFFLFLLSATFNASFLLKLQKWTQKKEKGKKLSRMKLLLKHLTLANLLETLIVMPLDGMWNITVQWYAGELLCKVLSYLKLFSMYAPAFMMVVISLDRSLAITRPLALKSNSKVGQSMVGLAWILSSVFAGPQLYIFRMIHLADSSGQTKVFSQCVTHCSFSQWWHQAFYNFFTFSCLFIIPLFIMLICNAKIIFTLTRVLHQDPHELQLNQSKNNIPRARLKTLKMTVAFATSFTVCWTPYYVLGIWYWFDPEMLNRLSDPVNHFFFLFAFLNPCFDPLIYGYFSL
Outline: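 HEK293 cells stably expressing human GnRHR were plated 18 h at 37 °C, loaded with calcium dye 1 h at 37 °C, then given compound in agonist mode; fluorescence (Ex/Em 480/540) read kinetically for 3 min at 1 s intervals.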

[3] = biological target: KiSS-1 receptor (Homo sapiens) (UniProt Q969F8); experiment: Human kisspeptin (KISS1R) small molecule agonists, calcium flux assay in KISS1R-HEK293 cells (AID 1920064; active = well fitted curve in the direction sought with a large enough effect in the repeat runs; an effect the other way counts as inactive or inconclusive)
Sequence of KiSS-1 receptor (Homo sapiens) (Q969F8 whole entry, looked up): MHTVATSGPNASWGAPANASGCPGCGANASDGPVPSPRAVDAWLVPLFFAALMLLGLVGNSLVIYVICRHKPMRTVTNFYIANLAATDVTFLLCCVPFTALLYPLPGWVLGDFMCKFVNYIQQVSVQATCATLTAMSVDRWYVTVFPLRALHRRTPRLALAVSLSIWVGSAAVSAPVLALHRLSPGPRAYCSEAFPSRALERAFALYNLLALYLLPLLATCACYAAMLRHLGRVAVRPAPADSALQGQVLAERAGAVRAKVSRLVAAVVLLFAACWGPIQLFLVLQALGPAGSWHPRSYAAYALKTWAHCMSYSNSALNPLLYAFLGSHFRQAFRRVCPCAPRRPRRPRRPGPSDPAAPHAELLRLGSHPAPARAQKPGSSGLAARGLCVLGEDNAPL
Outline: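 HEK293 cells stably expressing human KISS1R were plated 18 h at 37 °C, loaded with calcium dye for 1 h at 37 °C, then given compound by pin tool. Fluorescence (Ex/Em 480/540) was read kinetically for 3 min.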

[4] = G protein-coupled receptor (GPCR) small molecule agonists, calcium flux assay: HEK293 wild type cell line counter screen (AID 1920065)
Outline: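 Cells were plated and cultured 18 h at 37 C/5% CO2, then loaded with calcium dye for 1 h at 37 C. Compounds in DMSO were pin-transferred in agonist mode, and fluorescence (Ex/Em 480/540) was read kinetically for 3 min at 1 s intervals.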

[5] = p53 small molecule agonists, cell-based qHTS assay with human liver microsomes: qHTS cell viability counter screen (AID 1963579); also: nearly all actives have a fitted effect of over 45% in size; also: potency is read from the fitted curve at half-maximal effect
Outline: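 p53RE-bla cells, 4,000/well, dosed 5 hours after plating, with human liver microsomes (0.5 mg/mL final) plus NADPH (0.5 mg/mL final), 16 hours at 37 C. Viability read as CellTiter-Glo luminescence after 30 min at room temperature.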

[6] = p53 small molecule agonists, cell-based qHTS assay with rat liver microsomes: qHTS cell viability counter screen (AID 1963580); also: nearly all actives have a fitted effect of over 45% in size; also: potency is read from the fitted curve at half-maximal effect
Outline: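 Intracellular ATP, by CellTiter-Glo luminescence, defines viability. HCT-116 p53RE-bla cells, 4,000 per well, were compound-treated in the presence of rat liver microsomes and NADPH for 16 h at 37 C.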

[7] = p53 small molecule agonists, cell-based qHTS assay: qHTS cell viability counter screen (AID 1963581); also: nearly all actives have a fitted effect of over 45% in size
Outline: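 p53RE-bla HCT-116 cells were exposed to compounds for 16 h at 37 C; after the beta-lactamase FRET read in the same wells, CellTiter-Glo was added and luminescence (intracellular ATP) read after 30 min at room temperature.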

[8] = biological target: 5-hydroxytryptamine receptor 2A (Homo sapiens) (UniProt P28223); experiment: 5-hydroxytryptamine receptor 2A (HTR2A) small molecule antagonists, cell-based qHTS assay (AID 1963586); also: nearly all actives have a fitted effect of over 45% in size
Sequence of 5-hydroxytryptamine receptor 2A (Homo sapiens) (P28223 whole entry, looked up): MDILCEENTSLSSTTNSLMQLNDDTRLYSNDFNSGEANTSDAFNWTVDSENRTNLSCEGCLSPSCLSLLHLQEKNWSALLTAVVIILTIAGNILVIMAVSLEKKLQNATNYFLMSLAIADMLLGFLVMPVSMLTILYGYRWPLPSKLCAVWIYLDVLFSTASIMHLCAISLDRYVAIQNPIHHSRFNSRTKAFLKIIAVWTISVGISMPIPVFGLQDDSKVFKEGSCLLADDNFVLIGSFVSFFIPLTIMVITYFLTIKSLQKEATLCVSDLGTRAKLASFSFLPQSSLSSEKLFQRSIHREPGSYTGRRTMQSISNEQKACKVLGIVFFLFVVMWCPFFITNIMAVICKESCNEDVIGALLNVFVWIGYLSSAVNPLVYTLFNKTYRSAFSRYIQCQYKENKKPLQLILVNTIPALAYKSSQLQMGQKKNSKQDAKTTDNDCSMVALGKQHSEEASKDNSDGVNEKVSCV
Outline: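 Antagonist-mode intracellular calcium assay: DOI (4 nM) added after 5 min compound pre-incubation at room temperature to dye-loaded HTR2A-CHO cells. Fluorescence followed for 3 min, sampled every second.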

[9] = biological target: 5-hydroxytryptamine receptor 2A (Homo sapiens) (UniProt P28223); experiment: 5-hydroxytryptamine receptor 2A (HTR2A) small molecule agonists, cell-based qHTS assay (AID 1963587); also: nearly all actives have a fitted effect of over 30% in size
Outline: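 Kinetic calcium-flux fluorescence (2 min, 1 sec intervals) after compound addition in agonist mode. HTR2A-CHO cells were cultured 18 h, then dye-loaded 1 h at 37 C.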

[10] = biological target: Muscarinic acetylcholine receptor M1 (Homo sapiens) (UniProt P11229); experiment: Cholinergic receptor muscarinic 1 (CHRM1) small molecule antagonists, cell-based qHTS assay (AID 1963588); also: nearly all actives have a fitted effect of over 40% in size; also: potency is read from the fitted curve at half-maximal effect
Sequence of Muscarinic acetylcholine receptor M1 (Homo sapiens) (P11229 whole entry, looked up): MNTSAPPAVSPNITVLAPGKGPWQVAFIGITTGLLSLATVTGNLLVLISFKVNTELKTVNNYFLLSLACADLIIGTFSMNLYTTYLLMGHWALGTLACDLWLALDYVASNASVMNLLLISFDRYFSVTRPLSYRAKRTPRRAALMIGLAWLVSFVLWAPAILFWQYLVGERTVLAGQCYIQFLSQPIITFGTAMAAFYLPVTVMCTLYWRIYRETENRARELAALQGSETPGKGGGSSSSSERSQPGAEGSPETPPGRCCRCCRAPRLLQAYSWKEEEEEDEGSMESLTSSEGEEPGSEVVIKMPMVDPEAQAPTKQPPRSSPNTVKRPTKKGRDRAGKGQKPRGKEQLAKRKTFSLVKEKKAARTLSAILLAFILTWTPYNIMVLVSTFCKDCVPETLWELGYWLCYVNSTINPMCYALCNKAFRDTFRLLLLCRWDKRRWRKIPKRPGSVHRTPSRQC
Outline: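 CHRM1-CHO calcium-flux assay, antagonist mode. Cells were seeded 18 h, dye-loaded 1 h at 37 C and given compound for 5 min at RT, then acetylcholine was added at 50nM. FDSS fluorescence was read 3 min; 15 concentrations, three runs.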

[11] = biological target: Muscarinic acetylcholine receptor M1 (Homo sapiens) (UniProt P11229); experiment: Cholinergic receptor muscarinic 1 (CHRM1) small molecule agonists, cell-based qHTS assay (AID 1963589); also: nearly all actives have a fitted effect of over 35% in size
Outline: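 CHO cells stably expressing human CHRM1, seeded 18 h at 37 C/5% CO2, dye-loaded 1 h at 37 C, then given compound in agonist mode; intracellular calcium fluorescence read kinetically at 1 s intervals. Fifteen concentrations, three independent runs.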

[12] = cAMP Responsive Elements (CRE) small molecule agonists, cell-based qHTS assay (AID 1963590)
Outline: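 CRE-bla HEK 293T cells in DMEM with 10% dialyzed FBS, NEAA, pyruvate and 25 mM HEPES were plated 18 h at 37 C/5% CO2, then exposed to compounds in DMSO for 3 h before LiveBLAzer B/G FRET substrate addition.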

[13] = cAMP Responsive Elements (CRE) small molecule antagonists, cell-based qHTS assay (AID 1963591; active = well fitted inhibition curve with a large enough effect in the signal ratio in the repeat runs, not every such curve was filed as active; the % refers to the signal ratio)
Outline: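 CRE-bla HEK293T cells were plated 18 h at 37 °C/5% CO2, pinned with compound in DMSO, then stimulated with NKH477 at 0.25 uM final for 3 h. LiveBLAzer B/G FRET substrate was added and plates incubated 2 h at room temperature.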

[14] = biological target: Beta-2 adrenergic receptor (Homo sapiens) (UniProt P07550); experiment: Adrenergic beta2 receptor (ADRB2) small molecule antagonists, cell-based qHTS assay (AID 1963592); also: series mostly up to about 92 µM; nearly all actives have a fitted effect of over 50% in size
Sequence of Beta-2 adrenergic receptor (Homo sapiens) (P07550 whole entry, looked up): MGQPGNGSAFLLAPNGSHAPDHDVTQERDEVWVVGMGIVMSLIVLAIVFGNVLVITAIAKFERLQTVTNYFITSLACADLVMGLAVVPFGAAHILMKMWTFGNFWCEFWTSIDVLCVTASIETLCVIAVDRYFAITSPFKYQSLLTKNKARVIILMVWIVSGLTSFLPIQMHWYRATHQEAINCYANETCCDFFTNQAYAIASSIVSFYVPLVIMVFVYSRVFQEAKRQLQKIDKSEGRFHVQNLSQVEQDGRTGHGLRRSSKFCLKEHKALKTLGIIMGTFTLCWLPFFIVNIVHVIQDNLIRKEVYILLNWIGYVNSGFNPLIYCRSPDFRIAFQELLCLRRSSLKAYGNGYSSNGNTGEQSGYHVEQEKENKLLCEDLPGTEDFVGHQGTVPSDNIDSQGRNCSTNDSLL
Outline: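 Cells (CHO, stable ADRB2 overexpression) incubated 18-20hr at 37C; compounds added from DMSO; agonist mix (1nM isoproterenol, 100uM IBMX, 25uM Ro-20-1724) added; 0.5hr RT; d2-cAMP and anti-cAMP-cryptate added; 1hr RT; 665/615 nm read.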

[15] = biological target: D(2) dopamine receptor (Homo sapiens) (UniProt P14416); experiment: Dopamine D2 receptor (DRD2) small molecule agonists, cell-based qHTS assay (AID 1963594); also: nearly all actives have a fitted effect of over 35% in size; also: potency is read from the fitted curve at half-maximal effect
Sequence of D(2) dopamine receptor (Homo sapiens) (P14416 whole entry, looked up): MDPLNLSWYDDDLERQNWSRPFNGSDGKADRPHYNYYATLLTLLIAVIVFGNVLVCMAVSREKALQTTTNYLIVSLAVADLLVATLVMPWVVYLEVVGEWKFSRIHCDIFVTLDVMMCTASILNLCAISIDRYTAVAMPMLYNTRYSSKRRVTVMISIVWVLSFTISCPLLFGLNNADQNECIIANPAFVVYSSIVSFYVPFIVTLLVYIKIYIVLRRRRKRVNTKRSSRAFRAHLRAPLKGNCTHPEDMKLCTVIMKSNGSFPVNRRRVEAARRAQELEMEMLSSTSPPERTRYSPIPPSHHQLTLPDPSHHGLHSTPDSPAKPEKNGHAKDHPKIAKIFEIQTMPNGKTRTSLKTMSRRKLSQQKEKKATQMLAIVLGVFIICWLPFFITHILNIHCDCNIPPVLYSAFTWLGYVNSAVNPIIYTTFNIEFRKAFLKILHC
Outline: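 cAMP accumulation in DRD2-HEK293 cells measured by HTRF after 1 h detection; compounds added 10 min before NKH477 (200nM […]) forskolin-analogue stimulation, 30 min at room temperature, with Ro20-1724 present at 0.1 mM final.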

[16] = biological target: D(2) dopamine receptor (Homo sapiens) (UniProt P14416); experiment: Dopamine D2 receptor (DRD2) small molecule antagonists, cell-based qHTS assay (AID 1963595; active = well fitted inhibition curve with a large enough effect in the signal ratio in the repeat runs, with a control signal flat; the % refers to the signal ratio)
Outline: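 HTRF cAMP read-out at 665 and 620 nm emission (340 nm excitation). Antagonist mode: compounds were tested against 12 nM quinpirole in DRD2-HEK293 cells, with 200 nM NKH477 raising cAMP and 0.1 mM Ro20-1724 blocking its breakdown.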

[17] = p53 small molecule agonists, cell-based qHTS assay with human liver microsomes (AID 1963577)
Outline: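 p53RE-bla cells, 4,000/well, compound added after 5 h, with human liver microsomes 0.5 mg/mL and NADPH 0.5 mg/mL final; 16 h at 37 C, then LiveBLAzer 2 h RT, fluorescence.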

[18] = p53 small molecule agonists, cell-based qHTS assay (AID 1963582; active = well fitted activation curve with a large enough effect in the signal ratio in the repeat runs, not every such curve was filed as active; the % refers to the signal ratio; also: potency is read from the fitted curve at half-maximal effect)
Outline: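 p53RE-bla beta-lactamase reporter cells rested 5 h at 37 C/5% CO2, then received compounds in DMSO by pin transfer and were incubated 16 h at 37 C. LiveBLAzer B/G FRET substrate was loaded for 2 h at room temperature before fluorescence reading.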

[19] = p53 small molecule agonists, cell-based qHTS assay with rat liver microsomes (AID 1963578)
Outline: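 p53RE-bla cells, 4,000/well, pre-incubated 5 h, then given compounds plus rat liver microsomes (0.5 mg/mL final) and NADPH (0.5 mg/mL final). Incubation 16 h at 37 C; beta-lactamase reporter read by LiveBLAzer fluorescence after 2 h at room temperature.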

[20] = biological target: Beta-2 adrenergic receptor (Homo sapiens) (UniProt P07550); experiment: Adrenergic beta2 receptor (ADRB2) small molecule agonists, cell-based qHTS assay (AID 1963593);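 also: CHO cells stably overexpressing human ADRB2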
Outline: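 CHO cells stably over-expressing ADRB2 were plated overnight at 37C, then dosed with compounds plus a stimulation mix containing 100uM IBMX and 25uM Ro-20-1724 for 0.5hr at room temperature. cAMP was measured by HTRF competition, 1hr.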

Compound | Potency [1] | Potency [2] | Potency [3] | Potency [4] | Potency [5] | Potency [6] | Potency [7] | Potency [8] | Potency [9] | Potency [10] | Potency [11] | Potency [12] | Potency [13] | Potency [14] | Potency [15] | Potency [16] | Potency [17] | Potency [18] | Potency [19] | Potency [20]
CCCC(C)C1(CC)C(=O)N=C(S)NC1=O (configuration not stated) | inactive | inactive | inactive | inactive | inactive | inactive | inactive | inactive | inactive | inactive | inactive | inactive | inactive | inactive | inactive | inactive |  |  |  | 
N#C/C=C/C#N | inactive | inactive | inactive | inactive | inactive |  |  | inactive | inactive | inactive | inactive | inactive |  | inactive |  | inactive | inactive | 30.2 µM (active) |  | 
CCC(C)c1cc(C(C)(C)C)cc(-n2nc3ccccc3n2)c1O (configuration not stated) | inactive | inactive | inactive | inactive |  |  |  | inactive |  | inactive | inactive | inactive | inactive | inactive | inactive | inactive | inactive |  | inactive | 
N#CC(C#N)=Cc1ccc(O)c(O)c1 | inactive | inactive | inactive | inactive | inactive | inactive |  |  |  |  |  |  |  | inactive | inactive |  |  | inactive | inactive | 
C[C@H]1[C@H](c2ccc(Cl)cc2)SC(=O)N1C(=O)NC1CCCCC1 | inactive | inactive | inactive | inactive | inactive | inactive | inactive | inactive | inactive | inactive | inactive |  | inactive | inactive | inactive | inactive |  |  | inactive | inactive
C[C@H]1[C@@H]2Cc3ccc(O)cc3[C@@]1(C)CCN2C | inactive | inactive | inactive | inactive |  |  | inactive | inactive | inactive | inactive | inactive | inactive | inactive | inactive | inactive | inactive | inactive | inactive | inactive | inactive
COc1cc(CC(C)N)c(OC)cc1Br (configuration not stated) | inactive | inactive | inactive | inactive |  |  | inactive | inactive |  | 17.3 µM (active) | inactive | inactive | inactive |  | 20 µM (active) | inactive | inactive | inactive | inactive | 
CC(C)Oc1cccc(NC(=O)c2ccccc2C(F)(F)F)c1 | inactive | inactive | inactive | inactive | inactive |  |  |  | inactive | 0.0119 µM (active) | inactive |  |  |  | inactive |  |  | inactive | inactive | 
COP(=O)(OC)SCn1c(=O)oc2cc(Cl)cnc21 | inactive | inactive | inactive | inactive |  | inactive |  | inactive | inactive | inactive | inactive |  |  |  | inactive | inactive | inactive |  |  | inactive
CN | inactive | inactive | inactive | inactive | inactive | inactive | inactive |  | inactive |  | inactive | inactive |  | inactive | inactive | inactive | inactive | inactive |  | 
O=C1c2ccccc2C(=O)C1C(=O)C(c1ccccc1)c1ccccc1 | inactive | inactive | inactive | inactive | inactive | inactive |  | inactive | inactive | inactive | inactive |  | inactive | inactive | inactive | inactive |  |  | inactive | 
NC(=S)C(N)=S | inactive | inactive | inactive | inactive | inactive | inactive | inactive | inactive | inactive | inactive | inactive |  | inactive | inactive | inactive | inactive |  | inactive |  | 
BrCCCCCCBr | inactive | inactive | inactive | inactive |  | inactive | inactive |  | inactive | inactive |  | inactive | inactive | inactive | inactive |  | inactive | inactive |  | inactive
CC(C)(CCl)C(=O)Cl | inactive | inactive | inactive | inactive | 18.2 µM (active) | inactive | inactive | inactive | inactive | inactive | inactive | inactive | inactive | inactive | inactive | inactive |  | inactive | inactive | 
CC(Cl)(Cl)[N+](=O)[O-] | inactive | inactive | inactive | inactive | inactive |  | inactive | inactive | inactive | inactive |  | inactive | inactive | inactive | inactive | inactive |  | inactive | inactive | inactive
OCCCBr | inactive | inactive | inactive | inactive |  | 1.45 µM (active) |  | inactive | inactive | inactive |  | inactive | inactive | inactive |  | inactive |  | inactive |  | 
[Cl-].[Cl-].[Sn+2] | inactive | inactive | inactive | inactive |  | inactive | inactive | inactive | inactive | inactive | inactive | inactive | inactive | inactive |  | inactive |  |  |  | 
CC(=O)Nc1ccc2c(c1)Cc1ccccc1-2 | inactive | inactive | inactive | inactive | inactive | inactive | inactive |  |  |  |  |  | inactive | inactive | inactive |  |  |  |  | inactive
